# JMJD2C inh: inhibitors of GASC-1 histone demethylase, primary screen, biochemical, fluorescence, DELFIA europium. 330,000 compounds, 0.069% hits. GST-JMJD2C(1-420) H3K9me3 demethylation. AID 2099, 2009. inhibition, % at 2.35 µM;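 active means more than half of a compound's replicate wells show inhibition beyond 50%, single wells judged on their own value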;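 further: signal counts dimethyl H3K9 product captured on neutravidin plate; 0% = median of DMSO wells and 100% = 0.3 times that DMSO median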
# VLA-4 inh: inhibition in human VLA-4 binding assay, primary screen, VLA-4 allosteric modulator project, MLPCN library, flow cytometry, VLA-4 expressing cells | Integrin alpha-4 (Homo sapiens), P13612 | ligand binding flow cytometry | inhibition, % (about 7 µM as worked out from the volumes in the protocol) | 330,000 compounds, 0.2% hits; in the data active means inhibition above about 50%
# Target sequence (P13612 whole entry, looked up): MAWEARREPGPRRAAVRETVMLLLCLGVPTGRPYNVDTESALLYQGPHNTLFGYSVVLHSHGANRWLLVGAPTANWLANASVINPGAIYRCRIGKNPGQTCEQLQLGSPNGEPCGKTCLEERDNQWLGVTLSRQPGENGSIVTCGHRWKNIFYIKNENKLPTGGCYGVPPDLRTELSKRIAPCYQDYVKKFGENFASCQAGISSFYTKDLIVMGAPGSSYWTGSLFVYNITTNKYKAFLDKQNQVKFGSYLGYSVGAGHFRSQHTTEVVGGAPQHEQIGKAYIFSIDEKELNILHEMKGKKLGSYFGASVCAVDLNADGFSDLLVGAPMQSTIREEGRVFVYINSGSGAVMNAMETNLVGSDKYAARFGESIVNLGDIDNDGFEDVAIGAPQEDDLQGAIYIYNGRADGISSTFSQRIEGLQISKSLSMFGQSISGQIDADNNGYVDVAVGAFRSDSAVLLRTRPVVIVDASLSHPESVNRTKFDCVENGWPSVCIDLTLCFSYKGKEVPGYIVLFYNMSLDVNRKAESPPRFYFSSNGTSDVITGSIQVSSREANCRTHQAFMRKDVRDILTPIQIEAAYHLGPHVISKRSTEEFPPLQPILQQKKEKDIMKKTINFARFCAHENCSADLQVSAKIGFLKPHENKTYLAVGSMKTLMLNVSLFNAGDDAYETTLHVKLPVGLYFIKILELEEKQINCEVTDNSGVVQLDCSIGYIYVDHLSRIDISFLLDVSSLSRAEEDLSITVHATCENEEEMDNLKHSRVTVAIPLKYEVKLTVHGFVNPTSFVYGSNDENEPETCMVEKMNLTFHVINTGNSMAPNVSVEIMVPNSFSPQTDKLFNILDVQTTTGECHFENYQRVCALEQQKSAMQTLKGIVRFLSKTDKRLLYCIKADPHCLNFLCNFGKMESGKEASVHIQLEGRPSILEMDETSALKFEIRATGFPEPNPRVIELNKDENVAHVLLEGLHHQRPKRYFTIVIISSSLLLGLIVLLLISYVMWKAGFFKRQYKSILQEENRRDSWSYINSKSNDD
# MEX-5 binding: MEX-5 zinc finger RNA-binding disruptors – biochemical, C. elegans, fluorescence polarization, MLPCN library, primary screen; activity score (negative = inhibition of binding), % at 10 µM; MEX-5/FITC-TCR2 RNA binding; stronger effect = lower value; 300,000 compounds, 0.38% hits; Zinc finger protein mex-5 (Caenorhabditis elegans), Q9XUB2;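 active means inhibition past about -25% in most replicates, and total fluorescence under double the plate's negative control median, limit read from the data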;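 further: 0% = DMSO and -100% = 5 µM competing unlabeled TCR2 RNA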
# V-ATPase pH: regulators of yeast V-ATPase proton pumping, primary screen, pHLuorin cytosolic pH fluorescence; AID 504577, 2011; S. cerevisiae; response, % at 10 µM; 350,000 compounds, 0.37% hits; in the data active means response mostly above about 7.3%, no sharp cut-off; inactive means mostly below about 5.4%; further: actives read high
# HTR2A ag: mouse Htr2a agonists via beta-arrestin recruitment, primary screen, cell-based, luminescence. 5-hydroxytryptamine receptor 2A (Mus musculus), P35363. CHO-K1 mHTR2A beta-arrestin complementation; percent of 30 µM serotonin response. activation, % at 7.6 µM. 360,000 compounds, 0.66% hits. AID 624169, 2012;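 active means activation above a run cutoff, the mean activation of all tested compounds plus 3 SD, cut at about 14% in these data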;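 further: 0% = plate median of compound wells and 100% = 30 µM serotonin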
# Exocytosis inh: LAMP-1 surface exposure blockers, TALL-104 cells – cell-based, flow cytometry, MLPCN library, primary screen. inhibition, % at 10 µM. 360,000 compounds, 0.66% hits. TALL-104 LAMP-1 surface exposure; cells stimulated with thapsigargin and PMA;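 active means inhibition above about 55%, limit read from the data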
# VLA-4 mod pick: retest of VLA-4 allosteric modulators, confirmation, cell-based, cherry-picked plates, U937, HUTS-21 LIBS antibody | 1,300 compounds, 2% hits | U937 cells, HUTS-21 LIBS mAb binding, flow cytometry; LDV ligand present at threefold Kd | shares compounds with VLA-4 inh | inhibition, % at 6.7 µM; in the data active means inhibition above about 40%;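 further: 0% = ligand without compound and 100% = no ligand background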
# An asterisk follows results filed as active; i = inactive; nt = no result given. Hits are enriched below; roughly 2.2% of the tested compounds scored in any of these assays.
SMILES,JMJD2C inh,VLA-4 inh,MEX-5 binding,V-ATPase pH,HTR2A ag,Exocytosis inh,VLA-4 mod pick
CC(C)c1ccccc1-n1c(SCC(=O)N2CCc3ccccc3C2)nc2ccccc2c1=O,-4,55*,-1,-2,9,14,8
COC1=C(Nc2ccc(O)cc2)C(=O)c2ccccc2C1=O,-3,-4,-6,-1,-1,-2,nt
CCC(=O)Nc1ccc2c(c1)ncn2-c1ccccc1,0,53*,2,1,-1,-8,-4
O=C(NCCC1=CCCCC1)C1CCN(c2nnc(-n3cccc3)s2)CC1,13,56*,2,-3,-6,-9,5
O=C(NCCc1ccccc1)C(=O)N/N=C/c1ccc2c(c1)OCO2,-7,-2,-1,-2,-3,5,nt
Cc1ccc(S(=O)(=O)Nc2ccc(C(=O)NCc3cccnc3)cc2)cc1,2,-3,1,-1,-5,-3,nt
COc1ccc(OC)c(S(=O)(=O)N/N=C\c2c[nH]c3ccccc23)c1,6,-6,1,-2,14,1,nt
O=C(Nc1ccncc1)C1CCN(S(=O)(=O)c2ccc(Cl)c(C(F)(F)F)c2)CC1,1,2,nt,-3,-6,2,nt
O=C(O)c1ccc(Cl)cc1Nc1nc2cc(Cl)ccc2o1,10,3,0,2,1,16,nt
CCNc1nc(Oc2ccc(=O)n(-c3ccccc3)n2)nc(N(C)C)n1,-4,5,-1,0,1,1,nt
COCc1cc(C)nc2sc(C(=O)Nc3cccc(OC)c3)c(N)c12,6,28,-1,-1,0,19,nt
COc1ccc(-c2noc(CCC(=O)NCCCN3CCN(c4ccc(F)cc4)CC3)n2)cc1,11,57*,-1,0,-6,9,-6
CN1C(=O)C(C)(C)c2cc(S(=O)(=O)NCCc3ccc(Cl)cc3)ccc21,-24,-7,2,-2,0,8,-5
Cc1ccccc1C(=O)N1CCN(CCNC(=O)C(=O)Nc2ccc(Br)cc2)CC1,-13,12,-1,-1,-1,-1,nt
O=C(COC(=O)c1ccc(F)cc1)NCC1CCCCC1,-2,51*,nt,2,-11,-4,0
CCN(CC(=O)Nc1ccc(NC(C)=O)cc1)C(=O)/C=C/c1cccs1,-3,54*,1,-1,-4,1,4
O=C(COC(=O)c1c(F)cccc1Cl)NCC1CCCCC1,3,-3,nt,9,-3,9,6
CCN(CC(=O)Nc1c(F)cccc1F)C(=O)c1ccc(S(=O)(=O)NCc2ccco2)cc1,0,-7,0,-2,5,6,nt
CC(C)c1ccc(/C=C2\Oc3c(ccc(O)c3CN3CCN(C)CC3)C2=O)cc1,0,-2,-20,-1,3,0,nt
O=C1Cc2cc(S(=O)(=O)Nc3ccc(N4CCOCC4)cc3)ccc2N1,-131,10,nt,2,4,-2,-10
Cc1ccc(SCC(=O)OCC(=O)NC2CCCCCCC2)cc1,3,55*,-1,-1,2,-2,0
Cn1c(=O)c(-c2cc(=O)[nH][nH]2)c(O)c2ccccc21,-19,17,-30*,3,1,9,nt
S=C(NCC1CCCO1)NC1CC1 (centres undefined),13,-12,2,0,1,8,nt

# Screening data: PubChem BioAssay, several laboratories
